Screens as filed in PubChem.
L3MBTL1 block: qHTS Assay for the Inhibitors of L3MBTL1. AlphaScreen L3MBTL1–H3K9me1 peptide binding. Lethal(3)malignant brain tumor-like protein 1 (Homo sapiens), Q9Y468. Potency, µM (series often up to 57.1 µM), inactives show at the highest dose activity, negative = inhibition, actives largely listed as inhibitors. 230,000 tested, 0.66% active; further: on the % scale 0 is the no-effect control and ±100 the full control effect; nearly all actives have a fitted effect of over 60% in size
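AlphaScreen proximity signal between nickel-chelate acceptor and streptavidin donor beads (final 10 ug/mL) reports binding of 50 nM L3MBTL1 to 75 nM biotin-H3 K9me1 peptide; complex incubated with compounds 30 min at room temperature; cefsulodin titration as control.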
JMJD2A Tudor: qHTS Assay for Inhibitors of JMJD2A-Tudor Domain | AID 504339, 2011 | 390,000 tested, 4.4% active | Lysine-specific demethylase 4A (Homo sapiens), O75164 | AlphaScreen JMJD2A-Tudor / H3K4me3 peptide binding | Potency, µM (doses to about 114 µM), for inactives: at the highest dose activity change, negative = inhibition, actives largely listed as inhibitors; further: on the % scale 0 is the no-effect control and ±100 the full control effect; nearly all actives have a fitted effect of over 50% in size
BAZ2B block: qHTS Assay for Inhibitors of BAZ2B. Bromodomain adjacent to zinc finger domain protein 2B (Homo sapiens), Q9UIF8. AlphaScreen BAZ2B-H3K14Ac peptide displacement. Potency, µM (series often up to 114 µM), for inactives: at the highest dose activity change, negative = inhibition, hits mostly inhibitors. 360,000 tested, 4.4% active. AID 504333, 2011; further: on the % scale 0 is the no-effect control and ±100 the full control effect; nearly all actives have a fitted effect of over 60% in size
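BAZ2B (50 nM) with biotin-H3(5-23)K14Ac peptide (50 nM) in PBS pH 7.4, 0.01% Tween-20, preformed 30 min, then compound 30 min at room temperature; top concentration 110uM. AlphaScreen streptavidin donor/nickel chelate acceptor beads (10 ug/mL final), 20 min dark, signal read.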
HP1b chromo inh: HTS for Inhibitors of HP1-beta Chromodomain Interactions with Methylated Histone Tails. Potency, µM (series often up to 114 µM), inactives show at the top dose activity change, negative = inhibition, usual class: inhibitors. 390,000 tested, 0.56% active. Chromobox protein homolog 1 (Homo sapiens), P83916. AID 540317, 2011. AlphaScreen HP1-beta / biotin-H3K9me3 peptide binding; further: nearly all actives have a fitted effect of over 70% in size
Target sequence (P83916 whole entry, looked up): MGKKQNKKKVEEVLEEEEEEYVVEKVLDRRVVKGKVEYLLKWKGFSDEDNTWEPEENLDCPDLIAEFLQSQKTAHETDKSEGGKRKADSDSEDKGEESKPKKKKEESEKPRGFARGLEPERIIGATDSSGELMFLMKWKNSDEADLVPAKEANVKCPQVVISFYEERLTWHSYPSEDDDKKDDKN
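Compound inhibition of the preformed complex between 50 nM HP1-beta and 50 nM biotinylated H3K9me3 peptide was read by AlphaScreen. Buffer was PBS pH 7.4 with 0.01% Tween-20. Incubations ran 30 min at room temperature, with 10 ug/mL donor/acceptor beads.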
G9a block: qHTS Assay for Inhibitors of Histone Lysine Methyltransferase G9a | G9a H3K9 monomethylation, AlphaScreen, 2 h | 350,000 tested, 8.8% active | AID 504332, 2011 | Potency, µM (titrated, usually from 102 µM), without a hit: at the top dose activity, negative = inhibition, usual class: inhibitors | Histone-lysine N-methyltransferase EHMT2 (Homo sapiens), Q96KQ7; further: on the % scale 0 is the no-effect control and ±100 the full control effect; nearly all actives have a fitted effect of over 75% in size
Target sequence (Q96KQ7 913-1193 limits assumed): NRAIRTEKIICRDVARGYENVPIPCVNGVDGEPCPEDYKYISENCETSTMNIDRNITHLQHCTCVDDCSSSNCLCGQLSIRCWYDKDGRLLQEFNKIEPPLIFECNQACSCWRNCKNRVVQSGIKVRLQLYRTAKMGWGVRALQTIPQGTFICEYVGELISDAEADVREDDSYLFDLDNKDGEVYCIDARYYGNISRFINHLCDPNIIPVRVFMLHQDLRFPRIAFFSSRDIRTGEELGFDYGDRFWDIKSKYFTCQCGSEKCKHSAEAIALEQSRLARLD
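Step 1: enzyme (final 20 nM) with compound, 15 min RT. Step 2: substrate peptide 500 nM and SAM 20 uM, 2 h RT. Step 3: anti-H3K9me1 antibody and AlphaScreen beads, 10 min, then plate read.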
Starred values were filed as active, the others as inactive; ? = inconclusive; . = no result shown; ! = not active in a repeat; [ ] = another dose, or the depositor's remark. Most compounds without a hit are left out; they make up all but 11% or so of the library. The call rests on the fitted dose curve; in most records, active means well fitted inhibition curve with a large enough effect; inconclusive means small, poorly fitted or top-dose-only effect; inactive means no such curve, though single readings can be large or run the other way. Potency means the concentration at half of the fitted maximal effect.

SMILES | L3MBTL1 block | JMJD2A Tudor | BAZ2B block | HP1b chromo inh | G9a block
COc1ccc(CNC(=O)c2cnc3sc(N4CCCCCC4)nn3c2=O)cc1 | . | -4% | -2% | 13% | -2%[59 µM]
CCOC(=O)c1c(NC(=O)c2ccc(Br)cc2)sc2c1CCCC2 | . | -10% | 4% | ? | 10µM*
O=C1C2C3C=CC(C3)C2C(=O)N1c1ccc2c(c1)OCO2 (stereo not given) | 11% | -10% | 12% | 35% | -47%
COc1cccc(-c2nnc3sc(-c4ccccn4)nn23)c1 | 0% | 6%[11.4 µM] | . | ? | -1%[59 µM]
Cc1ccccc1NC(=O)c1c(C)oc2ccc(O)c(CN(C)Cc3ccccc3)c12 | . | -29% | -24% | 8% | -37%[59 µM]
Cc1cc(C(=O)NCC2COc3ccccc3O2)c2ccccc2n1 (stereo not given) | -1% | -3% | -17% | 36% | 45µM*
Cc1ccc(-n2c(=O)c3sccc3n(CC(=O)NCc3ccco3)c2=O)cc1 | -7% | -12% | 14% | 20% | 79µM*
NC1(C(=O)O)CCc2cc(C(=O)O)ccc21 (stereo not given) | . | . | . | . | 4.5µM*
CN(C)c1ccc(CNS(=O)(=O)c2csc(C(N)=O)c2)cc1 | . | -17% | -11% | 15% | 50µM*
Cc1nn(CC(=O)Nc2ccc(C(C)C)cc2)c(=O)c2c(C)n(-c3ccc(Cl)cc3)nc12 | . | -4% | 5% | 20%[57 µM] | 12%[59 µM]
COc1ccc(N2CCN(C(=O)c3ccc(NS(=O)(=O)c4ccccc4)cc3)CC2)cc1 | 16% | -31% | 57% | ? | 20µM*
COc1ccc(CNCCC(c2ccc3c(c2)OCO3)c2ccccc2OC)cc1 (stereo not given) | . | ? | ? | -2% | ?
COC(=O)c1ccccc1NC(=O)c1cc2nc(-c3ccccc3)cc(-c3ccccc3)n2n1 | . | 9% | 3% | 47% | 7%[59 µM]
CC1CCc2nc3ccc(S(=O)(=O)N4CCC(C(=O)N5CCCCC5)CC4)cc3c(C(=O)O)c2C1 (stereo not given) | . | -16% | -6% | 35% | 45µM*
CC(C)NC(=O)c1sc(=S)n2c1[nH]c(=O)c1ccc(C(=O)NCCc3ccc(Cl)cc3)cc12 | . | 35µM* | -24% | -21%[57 µM] | 45µM*
COc1ccc(CC(=O)Nc2nnc3n2CCS3)cc1 | . | 56µM* | ? | 17%[57 µM] | ?
Cc1cccc(-c2cc3nc4c(c(N5CCOCC5)n3n2)CCCC4)c1 | 39% | 10% | 42% | 108% | -28%[59 µM]
O=c1ccc(-c2n[nH]c(=S)n2-c2ccc(F)c(Cl)c2)n[nH]1 | 1% | 35µM* | ? | 16% | 3.2µM*
COc1ccc(NC(=O)Cn2c(=O)ccc3cc(S(=O)(=O)N4CCCC4)ccc32)cc1Cl | . | -14% | 1% | 24%[57 µM] | 2%[59 µM]
CC(=O)N1CCc2c(sc(NC(=O)c3cccc(N4C(=O)CCC4=O)c3)c2C(N)=O)C1 | . | 0% | -27% | 26% | 45µM*
CCc1nnc2c(Nc3ccccc3Br)nc3ccccc3n12 | . | 17% | -1% | 37% | 8%[59 µM]
O=c1[nH]c(CN2CCCC2)nc2sc3c(c12)CCC3 | 9% | ? | ? | 8% | 40µM*
O=C(O)C1C2C=CC(O2)C1C(=O)Nc1ccc(S(=O)(=O)Nc2ccccc2)cc1 (stereo not given) | -17% | 79µM* | -4% | ? | ?
COC(=O)c1ccc(OC(=O)C2CC(=O)N(c3cccc(C)c3)C2)cc1 (stereo not given) | -11%[11.4 µM] | -6% | 25% | 47% | ?
CC(c1ccc(F)cc1)n1c(-c2cccs2)n[nH]c1=S (stereo not given) | -7% | ? | -31% | 20% | 5µM*
SMILES | L3MBTL1 block | JMJD2A Tudor | BAZ2B block | HP1b chromo inh | G9a block
CC(=O)Nc1c(C(=O)Nc2ccccc2F)oc2ccccc12 | . | 9% | -32% | 39% | 19%[59 µM]
COc1cccc(CCNC(=O)c2cnc3sc(N4CCOCC4)nn3c2=O)c1 | . | 3% | 0% | 66% | 18%[59 µM]
COc1cccc(C)c1NC(=O)C(OC(=O)CNC(=O)c1ccccc1)c1ccccc1 (stereo not given) | . | -9% | . | . | .
Cc1cc(Nc2ccccc2)n(-c2ccc(Br)cc2)n1 | . | 6% | 8% | 17% | 50µM*
Cc1ccc(NC(=O)Cn2nc3c(cc2=O)CCCC3)cc1Cl | . | -15% | -1% | 20%[57 µM] | 5%[59 µM]
O=C(O)c1cc(N2C(=O)C=CC2=O)cc(N2C(=O)C=CC2=O)c1 | . | 2.2µM* | . | 5.6µM* | .
CCOc1ccc(Br)cc1/C(C)=N\NC1=NCCN1 | . | -17% | -8% | 19% | 56µM*
COc1ccc(/C=N\NC(=O)c2ccc(F)cc2)cc1COc1ccccc1C(N)=O | . | -10% | -23% | 35% | 35µM*
CCCCNCC#CCOc1cc(C)ccc1C(C)C | 91% | 22µM* | ? | -3% | .
C/C(=N\NC(=O)C1CCCN(S(=O)(=O)c2ccccc2)C1)c1ccccn1 (stereo not given) | -7% | 79µM* | ? | 47% | 51%[59 µM]
Cc1ccc(S(=O)(=O)N2CCOCC2)cc1C(=O)Nc1ccc(N2CCCCCC2)cc1 | ? | 22µM* | 40µM* | ? | 0%[0.501 µM]
C[n+]1ccccc1/C=C/c1ccc(F)c(F)c1 | 0%[2.29 µM] | -1% | ? | 17% | 17%[0.501 µM]
Cc1ccc(C(=O)COC(=O)c2cc(=O)[nH]c3ccccc23)cc1C | 3% | -33% | 50µM* | ? | 28µM*
Cc1ccc2oc(C(=O)N(Cc3ccc(N(C)C)cc3)CC3CCCO3)c(C)c2c1 (stereo not given) | . | 50µM* | 11µM* | ? | 28µM*
CCOC(CNC(=O)C1CCN(S(=O)(=O)c2ccc3nc4c(c(C(=O)O)c3c2)CCCCC4)CC1)OCC | . | 3% | -15% | 29% | -11%
COc1ccc(N(CC(=O)N/N=C/c2ccco2)S(=O)(=O)c2ccccc2)cc1 | ? | ? | ? | ? | 50µM*
COc1cc(OC)c(C2CC(=O)N3CN(c4ccccc4C)CSC3=C2C#N)cc1OC (stereo not given) | -16% | . | 56µM* | . | ?
O=C(O)C(CCCCNS(=O)(=O)c1ccc(F)cc1)NS(=O)(=O)c1ccc(F)cc1 (stereo not given) | . | -14% | -7% | 48% | 39%
Cc1ccc(Cl)cc1N1CCN(C(=O)c2ccc3c(Cl)c4c(nc3c2)CCCC4)CC1 | . | -18% | -21% | 10% | -8%[59 µM]
Cc1noc(NS(=O)(=O)c2ccc(NC(=O)c3cnc4scc(C)n4c3=O)cc2)c1C | 2% | ? | -8% | 7% | 50µM*
Oc1c(C(c2ccccc2)N2CCOCC2)sc2nc(-c3ccco3)nn12 (stereo not given) | . | -15% | -10% | 35% | -25%[59 µM]
O=S(=O)(c1ccc(Br)cc1)c1nnn2c1nc(NCc1cccs1)c1sccc12 | . | -31% | ? | 17% | ?
COc1cc([N+](=O)[O-])ccc1NC(=O)CN1CCc2cc(OC)c(OC)cc2C1 | . | -35% | -35% | -17% | 28µM*
COc1cc(/C=N/NC(=O)c2nnn(-c3nonc3N)c2-c2cccs2)ccc1O | . | -35% | -21% | 33% | 53%
COc1ccc(C2=NN(c3nc(C(=O)O)cs3)C(O)(C(F)(F)F)C2)c(OC)c1 (stereo not given) | -23% | 1% | 50µM* | 73% | -28%
CN=C1N[C@H](c2ccccc2)N(c2ccccc2)S1 | . | 25µM* | . | ? | .
